Measurements published in PubChem BioAssay AID977606 (Broad Institute, 2014).
The campaign covered roughly 1,500 compounds. About 430 (29%) were called active. How the calls were made is not given here. Only a sample is shown. Results with a measured potency or affinity are listed apart.

Experiment: insulin secretion activators without glucose, dose response, counter-screen for glucose-dependent insulin secretion activators, cell-based, INS-1E, Gaussia luciferase, luminescence, cherry-pick (AID 977606);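 further: 0% = median of neutral control wells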
Settings: INS-1E Gaussia luciferase insulin secretion, no glucose, 100% = twice neutral-control luminescence; series mostly up to 35 µM; activation: at the top concentration

Structure (SMILES)	activation
Cc1cccn2cc(CCNS(=O)(=O)c3cccs3)nc12	-10.6% (inactive)
Cc1cc(S(=O)(=O)NCc2cccnc2)ccc1F	-4% (inactive)
COc1cc2ccc(C(C)=NNC(N)=S)cc2cc1OC	-6.54% (inactive)
O=C(Nc1ccnn1C1CCN(C2CCC2)CC1)c1ccccc1Cl	-5.89% (inactive)
CC1Cc2ccccc2N1C(=S)NC(=O)c1cccc(Br)c1 (configuration not stated)	-5.85% (inactive)
O=S(=O)(NCC1CCCO1)c1ccc(Cl)nc1 (configuration not stated)	-8.07% (inactive)
Cc1ccccc1-n1nc2c(c1NC(=O)c1cc3ccccc3oc1=O)CS(=O)(=O)C2	5.15% (inactive)
CC(C)CC(=O)Nc1c2c(nn1-c1ccc(F)cc1)CS(=O)(=O)C2	-0.198% (inactive)
O=C1N(c2ccccc2)c2ccccc2[C@]12C[C@H](O)CO2	-11.7% (inactive)
CC(C(=O)Nc1ccc2[nH]c(=O)[nH]c2c1)N1CCN(Cc2ccc3c(c2)OCO3)CC1 (configuration not stated)	-9.39% (inactive)
O=C(c1ccco1)N1CCN(C2CN(Cc3ccccc3)S(=O)(=O)C2)CC1 (configuration not stated)	-9.32% (inactive)
COc1ccc(-c2nnc3sc(-c4ccco4)nn23)cc1OC	6.22% (inactive)
COc1ccc(-c2ccncc2)cc1OC	15.7% (inactive)
COc1ccc(-c2nc(C(=O)O)cs2)cc1OC	-3.24% (inactive)
COc1ccc(-c2nnn(Cc3nc(N)nc(N4CCOCC4)n3)n2)cc1OC	-2.45% (inactive)
Cc1ccc2nc(N3CCN(C(=O)CCCC(=O)O)CC3)nc(-c3ccccc3)c2c1	25.8% (inactive)
COc1ccc(-c2cc(-c3ccco3)[nH]c(=O)c2C#N)cc1OC	-10.6% (inactive)
CC(C)C(C(=O)NCc1ccco1)N(CC1CCCO1)C(=O)CNS(=O)(=O)c1ccc(F)cc1 (configuration not stated)	8.11% (inactive)
COc1cccc(-n2c(=O)n(Cc3ccccc3)c(=O)c3[nH]cnc32)c1C	1.8% (inactive)
CCOc1nc(NC(=O)NS(=O)(=O)c2cccc(Cl)c2)nc(-c2ccccc2)n1	-0.406% (inactive)
COc1ccccc1-n1cnc2sc(C)c(C)c2c1=O	-11.2% (inactive)
CCCCNC(=O)O[C@H]1C[C@@H]2CCN3C(=O)CCC[C@H]([C@H]1CC)[C@H]23	-16.4% (inactive)
COc1ccc(CCNS(=O)(=O)c2cccc(C)c2)cc1OC	-10.9% (inactive)

Structure (SMILES)	activation
CCNC(=O)C1(C)CCCN1Cc1cccc(C(F)(F)F)c1 (configuration not stated)	24.4% (inactive)
CCN(CC)CCCN=C1N[C@@H](c2ccccc2)C(C(=O)OC)=C(C)N1CC	-10.1% (inactive)
O=C(c1ccccc1F)N1CCCC(N2CCN(Cc3ccc4c(c3)OCO4)CC2)C1 (configuration not stated)	-10.6% (inactive)
COc1ccc(S(=O)(=O)N(C)c2ccc(C(=O)N3CCCC3)cc2)cc1OC	-8.35% (inactive)
CCN(CC)C(=O)c1ccccc1NS(=O)(=O)c1ccc(C)cc1	-0.799% (inactive)
CCN(CCC(=O)O)c1ccccc1	-5.78% (inactive)
CCCCC(=O)N(C)c1c(CC)nc2c(OCc3ccc(C(F)(F)F)cc3)cccn12	16.1% (inactive)
C=C(C)n1c(=O)n(Cc2ccccc2C)c2ccccc21	13.3% (inactive)
CCOC(=O)N1CCN(S(=O)(=O)N2CCCC(C(=O)NCc3cc(OC)ccc3OC)C2)CC1 (configuration not stated)	23.5% (inactive)
CCCNC(=O)C1(C)CCN(C(=O)c2cccc(C(F)(F)F)c2)C1 (configuration not stated)	12% (inactive)
COc1cc(C(F)(F)F)c(C(=O)NCc2cccc(Cl)c2)cn1	-12.8% (inactive)
CCn1cc(S(=O)(=O)NCCc2ccc(OC)c(OC)c2)cn1	1.79% (inactive)
O=C(Nc1nnc(-c2ccc(Cl)cc2)o1)NC1CCCCC1	6.27% (inactive)
COc1cc2cnc(-c3ccsc3)cc2cc1OC	3.85% (inactive)
CCOC(=O)C1CCCN(C(=O)c2cccnc2Oc2ccccc2)CC1 (configuration not stated)	-3.81% (inactive)
CCOC(=O)c1ccc(S(=O)(=O)N2CCC(C(=O)Nc3nnc(C)o3)CC2)cc1	6.79% (inactive)
CCc1cccc(NC(=O)C2CCCN2S(=O)(=O)c2ccc3c(c2)n(C)c(=O)c(=O)n3C)c1 (configuration not stated)	-8.87% (inactive)
Cc1cccc(C)c1OCCCn1ccnc1	9.39% (inactive)
CCSc1ncnc2sc3c(c12)CCC3	55.8% (inactive)
O=C1c2cccnc2C(Nc2cccc(F)c2)N1Cc1ccco1 (configuration not stated)	15.7% (inactive)
C[C@@H]1CN([C@H](C)CO)C(=O)CCCn2nncc2CO[C@H]1CN(C)C(=O)Nc1ccnc(N2CCOCC2)c1	7.66% (inactive)
Cc1ccc(-c2nc(C#N)c(NCC3CCCO3)o2)cc1 (configuration not stated)	-7.63% (inactive)
CCOc1ccc(Nc2oc(-c3cccc(Cl)c3)nc2C#N)cc1	-0.811% (inactive)

Structure (SMILES)	activation
CN1CCN(C(=O)c2cccc(-c3cnc4cnc(-c5ccccc5Oc5ccccc5)cn34)c2)CC1	14.4% (inactive)
N#Cc1ccc(-c2ccc3c(c2)[C@@H]2[C@@H](CCN2C(=O)C2CCCC2)[C@@H](CO)N3)cc1	-18.1% (inactive)
COc1ccccc1C(=O)N/N=C(\C)CC(=O)Nc1ccc2c(c1)OCCO2	-2.67% (inactive)
COc1ccc(-n2c(=S)[nH]c3cc(C(=O)Nc4ccc(OC)c(OC)c4)ccc3c2=O)cc1	3.17% (inactive)
C=CCc1ccccc1Oc1cc(OC)nc(N)n1	-9.57% (inactive)
COc1ccccc1CNC(=O)CCNS(=O)(=O)c1ccc2[nH]c(=O)oc2c1	-11.6% (inactive)
COc1ccc(-c2ccc(SCc3ccccn3)nn2)cc1OC	1.81% (inactive)
CC1(C(=O)NCc2ccccc2)CN(S(C)(=O)=O)CC(=O)N1C1CC1 (configuration not stated)	32.6% (inactive)
CC(C)NC(=O)C1(C)CCN1Cc1cccc(C#N)c1 (configuration not stated)	2.56% (inactive)
Cc1ccccc1CN(C)Cc1cc(=O)oc2c(C)c(C)ccc12	25.7% (inactive)
C[C@H]1CN=C(N(C)C)N1CC1CCCC1	-1.37% (inactive)
Cc1nn(-c2ccccc2)c(N2CCCC2)c1/C=N/O	-6.01% (inactive)
COc1ccccc1NS(=O)(=O)c1cccc(C(=O)N/N=C/c2c(C)nn(-c3ccccc3)c2N2CCCC2)c1	-20.3% (inactive)
COc1ccc(S(=O)(=O)Nc2cccc(-c3ccc4nncn4n3)c2)cc1F	-4.18% (inactive)
CNC(=O)c1[nH]nc2c1CCc1cc(OC)ccc1-2	26.6% (inactive)
COc1ccc2c(c1)CCc1cc(C(=O)O)sc1-2	0.793% (inactive)
COc1ccc2c(c1)[C@@]1(OCCC=C[C@H]1C)C(=O)N2CC1CC1	2.55% (inactive)
CCOc1ccc(C(C)=O)cc1COC(=O)CN1C(=O)NC2(CCCC2)C1=O	-3.42% (inactive)
NC(=O)C1CCN(c2nc(-c3ccccc3)nc3ccccc23)CC1	21.8% (inactive)
CN(Cc1ccccc1)c1ncnc2[nH]ncc12	-5.45% (inactive)
O=C(Nc1ccc(F)cc1)c1cccnc1Oc1ccccc1	-4.69% (inactive)
c1ccc(-c2ccccc2OCCN2CCCCC2)cc1	15.9% (inactive)
N#Cc1sc2nc3c(c(-c4cccnc4)c2c1N)CCC3	-3.17% (inactive)

Structure (SMILES)	activation
Cc1ccc(CS(=O)Cc2ccc(C(=O)NCc3ccccc3)o2)cc1 (configuration not stated)	7.13% (inactive)
Cc1cccc(C)c1NC(=O)C1c2ccccc2OCC(=O)N1CCCN1CCOCC1 (configuration not stated)	-8.75% [at 11 µM] (inactive)
Cc1ccc(C(=O)n2nc(-c3cccnc3)nc2N)cc1	-5.96% (inactive)
CC(=O)NCCc1nc2ccccc2n1CCOc1cccc(C)c1	5.03% (inactive)
COc1ccc(OCC(=O)NNC(=O)Cn2c(=O)cnc3ccccc32)cc1	6.08% (inactive)
CCCCCCn1c(-c2cccs2)n[nH]c1=S	17.7% (inactive)
CCN1CCN(CC(=O)Nc2ccc(C(C)=O)cc2)CC1	28% (inactive)
COc1ccc(OC)c(-c2nnc3n2N=C(c2ccc(OC)c(OC)c2)CS3)c1	18.8% (inactive)
CC[C@@H]1CC2=C(C(=O)OC(C)(C)O2)[C@H](c2ccc(F)cc2)O1	2.8% (inactive)
C#Cc1cccc(-n2nnc(C(=O)OC)c2-c2ccccc2)c1	-7.18% (inactive)
CCOC(=O)c1sc2nc(-c3ccccc3)ccc2c1N	0.732% (inactive)
Cc1cc(-c2ccccc2)n2nc(N)nc2n1	-12.7% (inactive)
CNC(=O)C1CC(=O)N(c2ccc(OCC(=O)Nc3ccccc3)cc2)C1 (configuration not stated)	5.56% (inactive)
CCCc1cc(=O)oc2cc(OCC(=O)NC3CCN(Cc4ccccc4)CC3)ccc12	-7.23% (inactive)
Cc1ccc2c(c1)c(-c1ccccc1)nc1nncn12	-6.19% (inactive)
CCC(CC)NC(=O)c1ccccc1Oc1ccccc1	9.88% (inactive)
COc1ccc(C2=Nn3c(nnc3-c3ccncc3)SC2)cc1OC	-11.7% (inactive)
C/C(Cl)=C\Cn1c(N2CCCC2)nc2c1c(=O)n(C)c(=O)n2C	14.8% (inactive)
CCOc1cc(/C=C(\CC(=O)O)c2nc3ccccc3s2)ccc1OC	13.1% (inactive)
C=CCN1C(=O)CSc2ccc(C(=O)OCC)cc21	-1.71% (inactive)
CC(NC(=O)C1CCCN1S(=O)(=O)c1ccc2c(c1)n(C)c(=O)c(=O)n2C)c1ccccc1 (configuration not stated)	-5.02% (inactive)
N#CCCN(Cc1ccccc1)C(=O)c1cccs1	-7.34% (inactive)
CNc1nc(Cl)nc2c1ncn2-c1ccccc1	19.5% (inactive)

Structure (SMILES)	activation
COc1ccc(CCN2CC(=O)NC(=O)C2)cc1OC	22.1% (inactive)
CCOC(=O)Cn1c(=O)n(Cc2ccccc2)c(=O)c2cccnc21	-6.95% (inactive)
COc1ccc(S(=O)(=O)Nc2ccc3c(c2)OCO3)cc1OC	-6.28% (inactive)
C[C@@H]1O[C@H](C2CCCC2)CC2=C1C(=O)OC(C)(C)O2	41.4% (inactive)
COc1ccc(S(=O)(=O)N2CCOCC2)cc1NC(=O)COc1ccccc1	-8.73% (inactive)
CCOc1ccc(C(=O)OCC(=O)Nc2cc(C)on2)cc1OCC	-7% (inactive)
COc1cc(C(C(=O)NC2CCCC2)N(Cc2ccco2)C(=O)c2snc(C(N)=O)c2N)cc(OC)c1OC (configuration not stated)	12.9% (inactive)
N#CN=CN1CC=C(c2ccc(Cl)cc2)CC1	2.48% (inactive)
CC(=O)Nc1sc(C)c(C)c1C(=O)OCC(=O)Nc1cc(S(C)(=O)=O)ccc1Cl	-6.45% (inactive)
CCOC(=O)c1cc(CC)sc1NC(=O)COC(=O)c1cnccn1	-2.44% (inactive)
COc1ccc(CCNCc2cc3ccc(C)cc3[nH]c2=O)cc1OC	5.42% (inactive)
COc1cc(OC)c(OC)cc1CCC(C)NC(=O)Cc1ccccc1 (configuration not stated)	-9.61% (inactive)
COc1cc2c(cc1OC)-c1cc(Nc3ccc(N(C)C)cc3)nc(=O)n1CC2	-14.1% (inactive)
COc1ccc(N2CC(NS(=O)(=O)c3cccs3)CC2=O)cc1OC (configuration not stated)	-15.1% (inactive)
O=C(O)c1ccc(-c2nc(-c3ccccc3)c(-c3cccs3)[nH]2)cc1	2.7% (inactive)
CCOC(=O)Cn1nc(-c2ccccc2)c(-c2ccccc2)nc1=O	6.82% (inactive)
O=C(Cc1c[nH]c2ccccc12)N[C@@H](Cc1c[nH]c2ccccc12)C(=O)O	-0.773% (inactive)
Cc1ccc(S(=O)(=O)N(C)c2nc3ccccc3n3c(C(C)C)nnc23)cc1	-5.47% (inactive)
C=CCc1cccc(/C=N/NC(=O)CCC(=O)Nc2ccc(C)cc2)c1O	-11% (inactive)
O=C(N/N=C/c1cc(Cl)ccc1O)c1ccc(Br)cc1	-1.82% (inactive)
